Structures are written as SMILES. The whole screen tested about 2,300 compounds, of which about 2,100 (91%) were called active. The set was probably picked from earlier hits. A selection follows. Results with a measured potency or affinity are listed apart. Values without a mark were called inactive.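 Rule for the calls: active = compounds raising the signal whose fitted half-maximal concentration is at or below their top tested dose (cut at about 25 µM in these data); inconclusive = flat fit at 30 to 70% activity, or a poor fit; inactive = the rest.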

The assay is described as follows: cytokine-free beta-cell viability effect – INS-1E rat cells, ATP luminescence, cherry pick, counter-screen for beta-cell apoptosis protection project, dose response (AID 463229).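 Note: 0% = median of neutral control wells and 100% = median of positive control wells.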 The following applies: INS-1E rat beta cells, no cytokines, CellTiter-Glo ATP, 48 h; series mostly up to 26 µM; activity change (ATP luminescence): at the top concentration. For orientation: The purpose of a counterscreen is to sort out artefacts and off-target activity.
On to `O=C(N/N=C/c1cccnc1)c1ccccc1NS(=O)(=O)c1cccs1`, for which the “activity change (ATP luminescence)” value is -14.6%.

On to `O=C(c1cccc(Cl)c1)c1nn(-c2ccccc2)c(=O)cc1C(F)(F)F`, for which the “activity change (ATP luminescence)” value is 9.76%.

With `O=[N+]([O-])/C=C/c1cn(Cc2ccc(F)cc2)c2ccccc12`, the “activity change (ATP luminescence)” value was 7.17%.

Turning to `Cc1csc2nc(NC(=O)c3ccccc3)sc(=O)c12`, the “activity change (ATP luminescence)” value was -14%.

Consider `CCOc1ccc(N(C)S(=O)(=O)c2ccc(C)c(C(=O)OCC(=O)c3c[nH]c4ccccc34)c2)cc1`, for which the “activity change (ATP luminescence)” value was -33.9%.

As to `OC(CNC1CCCCC1)COCCOc1ccc(Br)cc1` (centres undefined), the “activity change (ATP luminescence)” value is 20.5%.

In the case of `Cc1cc(C)c(OCC(O)CNC(C)(C)C)c(C)c1` (centres undefined), the “activity change (ATP luminescence)” value is -15.4%.

Consider `CC(C)(C)OC(=O)N1CCC(CNC(=O)c2cccs2)CC1`, for which the “activity change (ATP luminescence)” value is 3.81%.

For `COc1ccc(-c2ccnc(SCC(=O)N3CCN(c4ccccc4)CC3)n2)cc1`, the “activity change (ATP luminescence)” value was 8.24%.

In the case of `O=C(NCc1nc2ccccc2[nH]1)C1=C[C@@H](C2CCCCC2)C[C@@H](OCc2ccc(CO)cc2)O1`, the “activity change (ATP luminescence)” value was 74.8%.

As to `CCCOC(=O)/C(C(N)=NCc1ccccc1)=C(\O)OCCC`, the “activity change (ATP luminescence)” value is 8.11%.

Take `CCOC(=O)C1=C(CCc2ccccc2)NC(=O)NC1c1ccc2ccccc2c1` (centres undefined): the “activity change (ATP luminescence)” value was 3.88%.

For the compound `c1cc(-c2noc(CC3CCCCC3)n2)ccn1`, the “activity change (ATP luminescence)” value was -5.37%.

As for `COc1ccccc1/C=N/OCc1cc(C(C)=O)ccc1OC`, the “activity change (ATP luminescence)” value is -1.8%.

Turning to `CCCC(=O)N(CCN(C(=O)CCC)c1ccccc1)c1ccccc1`, the “activity change (ATP luminescence)” value is -4.4%.

With `NC(=O)c1ccccc1OC1CCC1`, the “activity change (ATP luminescence)” value is -1.51%.

With `CN(C)c1ccc(/C=C(\C#N)C(=O)OCC(=O)N(C)C2CCS(=O)(=O)C2)cc1` (centres undefined), the “activity change (ATP luminescence)” value is 0.611%.

In the case of `COc1ccc(/C=C/C(=O)c2ccncc2)c2ccccc12`, the “activity change (ATP luminescence)” value was 0.388%.

`COc1cc(CNCCO)cc(Cl)c1OCc1ccc(Cl)cc1Cl`: the “activity change (ATP luminescence)” value is 138%.

For `Cc1ccc(NC(=O)NCC2CCN(Cc3cccc(Cl)c3)CC2)cc1Cl`, the “activity change (ATP luminescence)” value is 137%.

For `CCc1ccc(-n2c(C)cc(/C=N/NC(=O)c3ccncc3)c2C)cc1`, the “activity change (ATP luminescence)” value is -6.46%.

As for `Cc1cc(C)nc(-n2nc(C)cc2Nc2ccccc2)n1`, the “activity change (ATP luminescence)” value was 9.72%.

For the compound `CC1=CC(C)(C)N(C(=O)CSc2nnc(-c3ccc(C)cc3)o2)c2ccc(C)cc21`, the “activity change (ATP luminescence)” value is -19.3%.

As for `CCOC(=O)C(=Cc1ccc(Br)cc1)C(=O)OCC`, the “activity change (ATP luminescence)” value was 7.87%.

Consider `O=[N+]([O-])c1ccc(N2CCN(CCOc3nonc3-c3ccccc3)CC2)c(Cl)c1`, for which the “activity change (ATP luminescence)” value is -50.3%.

In the case of `Cc1ccccc1OC1C(=O)N(Cc2ccc3c(c2)OCO3)C1c1sccc1C` (centres undefined), the “activity change (ATP luminescence)” value is 4.5% [at 12 µM].

As for `CC(Sc1nnc2c(n1)[nH]c1ccccc12)C(=O)N(C)C1CCCCC1` (centres undefined), the “activity change (ATP luminescence)” value is -8.47%.

As for `CCCC1(c2ccccc2)NC(=O)N(CC(=O)Nc2cc(C)ccc2OC)C1=O` (centres undefined), the “activity change (ATP luminescence)” value is -8.9%.

In the case of `O=[N+]([O-])c1ccc(-n2cnc3ccccc32)c([N+](=O)[O-])c1`, the “activity change (ATP luminescence)” value is 8%.

For the compound `CCS(=O)(=O)c1ncc(Cl)c(C(=O)Nc2ccccc2OC)n1`, the “activity change (ATP luminescence)” value was -7.94%.

As to `Cc1ccc(OCc2cc(C(=O)N(C)Cc3cc(C4CC4)n[nH]3)no2)cc1C`, the “activity change (ATP luminescence)” value was 1.19%.

Turning to `COCCCNC(=S)N/N=C/c1cccc(OC)c1O`, the “activity change (ATP luminescence)” value is -7.08%.

On to `O=C(Nc1ccc(F)cc1F)N1CCCN(CCOc2ccccc2)CC1`, for which the “activity change (ATP luminescence)” value was -26.2%.

Turning to `CC(=O)Nc1ccc(S(=O)(=O)N2c3ccccc3NC(=O)CC2C)c(Cl)c1` (centres undefined), the “activity change (ATP luminescence)” value is -37.2%.

As to `Cc1cccc(NC(=O)Cn2c(/C=C/c3ccccc3)nc3ccccc32)c1`, the “activity change (ATP luminescence)” value is 11.3%.

In the case of `O=C(Oc1cccc2cccnc12)c1cccc(N2C(=O)C3C4CCC(C4)C3C2=O)c1` (centres undefined), the “activity change (ATP luminescence)” value was -0.822%.

In the case of `O=c1c(Cl)c(Cl)cnn1Cc1ccc(F)cc1`, the “activity change (ATP luminescence)” value was 33.2%.

For `O=C(Cn1ncc(Cl)c(Cl)c1=O)c1ccc2c(c1)OCCO2`, the “activity change (ATP luminescence)” value is 131%.

`Cc1ccc2ccc3ccc(C)nc3c2n1`: the “activity change (ATP luminescence)” value is 5.01%.

As to `CCOCCCNC(=O)c1c[nH]c2cc(OC)ccc2c1=O`, the “activity change (ATP luminescence)” value is -29.9%.

On to `COc1ccc(C(=O)CSc2n[nH]c(=O)n2Cc2ccco2)cc1`, for which the “activity change (ATP luminescence)” value was -29.5%.

With `CCOc1ccc(OCC)c(S(=O)(=O)NCCOC23CC4CC(CC(C4)C2)C3)c1`, the “activity change (ATP luminescence)” value is 149%.

Take `C=CCN(CC=C)CC(O)Cn1c2ccccc2c2ccccc21` (centres undefined): the “activity change (ATP luminescence)” value was 8.59%.

Regarding `O=C(NCc1ccccn1)c1cc(-c2ccc(Cl)cc2)oc1C(F)(F)F`, the “activity change (ATP luminescence)” value is -54%.

Consider `CCN(CC(=O)Nc1ccc(NC(C)=O)cc1)C(=O)CCCOc1ccc(C(C)(C)C)cc1`, for which the “activity change (ATP luminescence)” value is 3.97%.

With `CC(=O)Oc1ccc(N(C(C)=O)S(=O)(=O)c2cccs2)c2ccccc12`, the “activity change (ATP luminescence)” value was 6.75%.

For the compound `Cc1ccc(O)c(CNc2cccc3cccnc23)c1`, the “activity change (ATP luminescence)” value was 12.8%.

As for `Cc1nc(C(F)(F)F)c(C(=O)N/N=C(\N)c2ccccn2)s1`, the “activity change (ATP luminescence)” value is -4.67%.

As to `COc1ccc(/C=C/C(=O)NC(=S)Nc2ccccc2C(=O)NC2CCCCC2)cc1`, the “activity change (ATP luminescence)” value is 36.7%.

With `O=C1CSC(c2ccccc2F)N1` (centres undefined), the “activity change (ATP luminescence)” value is -2.44%.

As to `CC(=O)c1c(C)[nH]c(C(=O)CN2CCN(S(=O)(=O)c3ccccc3)CC2)c1C`, the “activity change (ATP luminescence)” value is 0.844%.

`CCOc1ccc(-n2c(=O)[nH]cc(C(=O)Nc3ccc(OC)c(OC)c3)c2=O)cc1`: the “activity change (ATP luminescence)” value is -8.71%.

Regarding `CCCOc1ccc(C(=O)C(CN2CCOCC2)c2ccccc2)cc1` (centres undefined), the “activity change (ATP luminescence)” value was -20% [at 12 µM].

Consider `CC(NC(=O)C1CCC(C(=O)NC(C)c2ccccc2)CC1)c1ccccc1` (centres undefined), for which the “activity change (ATP luminescence)” value was 4.42%.
